Most compounds without a hit are left out; they make up all but 10% or so of the library.
BAZ2B block – qHTS Assay for Inhibitors of BAZ2B; Bromodomain adjacent to zinc finger domain protein 2B (Homo sapiens), Q9UIF8; AlphaScreen BAZ2B-H3K14Ac peptide displacement; Potency, µM (top dose mostly 114 µM), for the others: at the top dose activity change, negative = inhibition, most hits filed as inhibitors; actives 4.4% (n = 360,000); AID 504333, 2011; note: potency is the fitted concentration of half-maximal effect; % is set by controls: 0 for no effect and ±100 for the full control effect; nearly all actives have a fitted effect of over 60% in size
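Complex of BAZ2B and biotin-H3K14Ac (50 nM apiece) forms over 30 min at RT, then faces library compounds up to 110 uM for another 30 min; AlphaScreen beads added, 20 min dark incubation, luminescence read.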
HP1b chromo inh – HTS for Inhibitors of HP1-beta Chromodomain Interactions with Methylated Histone Tails | Chromobox protein homolog 1 (Homo sapiens), P83916 | AlphaScreen HP1-beta / biotin-H3K9me3 peptide binding | Potency, µM (highest dose often 114 µM), without a hit: at the top dose activity change, negative = inhibition, usual class: inhibitors | actives 0.56% (n = 390,000) | AID 540317, 2011; note: potency is the fitted concentration of half-maximal effect; nearly all actives have a fitted effect of over 70% in size
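AlphaScreen: HP1-beta (50 nM) preformed 30 min with biotin-H3(1-18)K9me3 peptide (50 nM) in PBS pH 7.4, 0.01% Tween-20. Compound added for 30 min at RT, then streptavidin donor/nickel chelate acceptor beads (10 ug/mL) for 30 min.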
JMJD2A Tudor inh – qHTS Assay for Inhibitors of JMJD2A-Tudor Domain; Lysine-specific demethylase 4A (Homo sapiens), O75164; AlphaScreen JMJD2A-Tudor / H3K4me3 peptide binding; Potency, µM (titrated, usually from 114 µM), inactives show top-dose activity change, negative = inhibition, actives largely listed as inhibitors; actives 4.4% (n = 390,000); AID 504339, 2011; note: potency is the fitted concentration of half-maximal effect; % is set by controls: 0 for no effect and ±100 for the full control effect; nearly all actives have a fitted effect of over 50% in size
CtBP-E1A blk – qHTS Assay for Inhibitors of the CtBP/E1A Interaction; actives 0.49% (n = 340,000); CtBP / adenovirus E1A interaction (AlphaScreen); AlphaScreen GST-E1A/His-CtBP binding, 1536-well; active compounds read low; activity change, % (test concentration not listed); in the data active = activity change below about -65%; inconclusive = mostly about -30% to -63%; note: % is set by controls: 0 for no effect and ±100 for the full control effect
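Protein mix (5X: 125 nM each GST-E1A, His-CtBP) was incubated with pinned compound 2 h at 37 deg C in dark, in 50 mM Tris pH 8.0 buffer with 300 mM NaCl. Glutathione donor and nickel acceptor beads followed; AlphaScreen signal read after 1 h.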
G9a block – qHTS Assay for Inhibitors of Histone Lysine Methyltransferase G9a. Potency, µM (top dose mostly 102 µM), for inactives: at the top dose activity, negative = inhibition, actives largely listed as inhibitors. actives 8.8% (n = 350,000). G9a H3K9 monomethylation, AlphaScreen, 2 h. Histone-lysine N-methyltransferase EHMT2 (Homo sapiens), Q96KQ7; note: potency is the fitted concentration of half-maximal effect; % is set by controls: 0 for no effect and ±100 for the full control effect; nearly all actives have a fitted effect of over 75% in size
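Readings reflect AlphaScreen signal from monomethyl-H3K9 antibody detection. HMT at 20 nM; substrate b-H3K9 500 nM; cofactor SAM 20 uM; 2 h RT reaction; compounds tested as titrations in qHTS with 15 min preincubation.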
Six1-Eya2 inh – qHTS Assay for Inhibitors of the Six1/Eya2 Interaction; Homeobox protein SIX1 (Homo sapiens) + Protein phosphatase EYA2 (Homo sapiens), …; AlphaScreen GST-Six1/His-Eya2 binding, biochemical; active compounds read low; activity change, % (no concentration beside the values); actives 0.56% (n = 360,000); AID 651725, 2012; in the data active = activity change below about -65%; inconclusive = mostly about -30% to -63%; note: % is set by controls: 0 for no effect and ±100 for the full control effect
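Six1/Eya2 binding was read as AlphaScreen signal after compounds were pinned into GST-Six1 plus His-tagged Eya2 (5X stock 250/500 nM) in pH 8.0 Tris/NaCl/TCEP buffer, beads added, then incubated 1 h, 37 C, dark.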
* hit, by the source's call; ? = inconclusive; / = not tested or not shown; [ ] = another dose, or the depositor's remark. Unless noted, calls come from the whole dose curve; as a rule, active = well fitted inhibition curve with a large enough effect; inconclusive = small, poorly fitted or top-dose-only effect; inactive = no such curve, though single readings can be large or run the other way.

SMILES	BAZ2B block	HP1b chromo inh	JMJD2A Tudor inh	CtBP-E1A blk	G9a block	Six1-Eya2 inh
CN(C)c1ccc(C(=O)Nc2nnc(C3=COCCO3)o2)cc1	/	29%	79µM*	-1	-3%	?
COc1ccc(Cl)cc1NC(=O)C(C)n1nnc2sc3c(c2c1=O)CCCC3 (centres undefined)	-19%	9%	-33%	/	14µM*	/
Cc1ccccc1Nc1sc(C(=O)Nc2cccc(Cl)c2)c(N)c1C(N)=O	?	16%	-18%	-4	79µM*	-6
Cn1c(=O)n(C)c2cc(CNC(=O)[C@H]3O[C@@H](n4ccc(=O)[nH]c4=O)[C@H](O)[C@@H]3O)ccc21	/	/	/	-15	/	8
CC1(C(=O)NCC2CC2)Cc2c(-c3ccc4c(c3)OCO4)ccnc2O1 (centres undefined)	/	/	/	4	/	-9
CC(/C=C/c1ccccc1)=N\NC(=S)NC(C)C	?	?	45µM*	-11	50µM*	-25
COc1ccc(-n2ncc(C(=O)N3CCOCC3)c2C2CCN(C(=O)OC(C)(C)C)CC2)cc1	-1%[57.1 µM]	-5%	-32%	/	5%[59 µM]	/
COc1ccc(OC)c(NC(=O)Cc2csc(NC(=O)Nc3ccccc3OC)n2)c1	0%	-21%	?	-12	45µM*	-11
COc1ccc(S(=O)(=O)Nc2cc(SCC(=O)O)c(O)c3ccccc23)cc1	40µM*	13µM*	20µM*	/	2µM*	?
COc1ccc(C(C(=O)NC(C)(C)C)n2c(-c3ccc(C(F)(F)F)cc3)nc3ccccc32)cc1 (centres undefined)	/	/	/	0	/	4
O=C(COc1cccc(F)c1)Nc1nc(-c2ccccn2)cs1	/	/	/	?	/	-77*
CS(=O)(=O)N1CCC[C@@]2(CCN(Cc3nccs3)C2)C1	/	/	/	/	-21%[12.7 µM]	/
Cc1nn(-c2ccccc2)c(Cl)c1/C=C1\SC(=S)N(CCCCCC(=O)O)C1=O	?	?	?	6	8%[12.7 µM]	-7
CCC(c1nnnn1CCc1ccccc1)N1CCN(c2ccc(OC)cc2)CC1 (centres undefined)	?	-5%	-33%	-1	11µM*	-8
Cc1cccc(N=Nc2c(N)n[nH]c2N)c1	40µM*	-17%	?	/	-12%	-3
Cc1ccc(C(C)C)c2oc(=O)cc(-c3ccc(-c4ccc(C(F)(F)F)cc4)cc3)c12	/	31%	-6%	-7	30%[59 µM]	10
Cc1cc(C)c2c(N)c3ccccc3nc2n1	2%	32%	2%	-17	50µM*	-23
O=C(O)c1cc2c(ncc3c(=O)n(-c4ccccc4)[nH]c32)s1	/	/	/	-68*	/	-75*
COc1ccc(S(=O)(=O)N2CCN(CC(=O)Nc3ccc(F)c(F)c3)CC2)cc1	8%	13%	-11%	5	45µM*	6
COc1cc2nc(CN(C)Cc3nc4ccccc4c(=O)[nH]3)[nH]c(=O)c2cc1OC	70%	37%	-2%	-66*	36%[12.7 µM]	-66*
Cc1ccc(S(=O)(=O)c2nnn(-c3cccc(F)c3)c2N)cc1	/	56%	-8%	-2	0%	-2
O=C(Nc1ccccc1SC(=O)c1ccccc1)c1ccccc1	/	/	/	-2	/	-5
COc1ccc2c(c1)CCCC(Br)C2=O (centres undefined)	/	?	50µM*	-3	/	-1
O=C(c1ccc(S(=O)(=O)N2CCCC2)cc1)N1CCCCC1	-3%	9%	-6%	-6	-31%	-5
CN(C)CCn1c2c(c(SCC(=O)Nc3cccc4ccccc34)nc1=O)CCCC2	-5%	15%	-15%	-3	45µM*	-20
SMILES	BAZ2B block	HP1b chromo inh	JMJD2A Tudor inh	CtBP-E1A blk	G9a block	Six1-Eya2 inh
CC(C)c1ccc(CC(=O)N2CCC2(C)C(=O)NS(=O)(=O)c2cccc(OC(F)F)c2)cc1 (centres undefined)	/	/	/	1	/	6
CC(C)C(=O)N1CCC1(C)C(=O)Nc1cc(-c2ccccc2)nn1C (centres undefined)	/	/	/	22	/	-3
CCc1ccccc1N1CSC2=C(C#N)C(c3cc(OC)c(OC)cc3OC)CC(=O)N2C1 (centres undefined)	50µM*	-75%	8.9µM*	-27	?	-28
CCCCCCCC/C=C\CCCCCCCCN	/	/	/	/	6%[12.7 µM]	/
CN(C)CCCNC(=O)/C(=N\O)c1ccccc1	-22%	50%	-3%[57.1 µM]	0	56µM*	18
CCCn1c2ccccc2c2cnn(CC(=O)Nc3cc(OC)c(OC)c(OC)c3)c(=O)c21	6%	31%	-13%	/	-21%[59 µM]	/
CCC(C)NC(=S)N1CCN(C)CC1 (centres undefined)	-25%	?	?	/	40µM*	4
Cn1c(O)c(C2=c3ccccc3=NC2=O)[nH]c1=S	?	13%	-25%	-23	-22%[59 µM]	?
Cc1cc(C)nc(NS(=O)(=O)c2ccc(N3C(=O)C4CC=C(Cl)CC4C3=O)cc2)n1 (centres undefined)	-6%	28%	-14%	-2	-17%	1
COc1ccc(NC(=O)/C(C#N)=C/c2ccc(Br)o2)cc1	50µM*	0%	?	3	-43%[12.7 µM]	-9
COC(=O)c1c(C)[nH]c(O)c1C=Nc1ccc(C#N)cc1	100µM*	17%	?	/	18µM*	-16
Cc1noc(C)c1CN1C(=O)c2ccccc2C1=O	8%	39%	-11%	2	37%	0
CC(NC(=O)c1ccc2c(c1)sc1nc(-c3ccccc3)cn12)C12CC3CC(CC(C3)C1)C2 (centres undefined)	2%	38%	-7%	/	-7%[59 µM]	/
CCCOc1cc(N(CC)CC)ccc1/C=C(/C#N)c1nc2ccc(C)cc2[nH]1	?	1%	-29%	-8	20µM*	-10
c1ccc(Nc2nc(-c3cccs3)cs2)nc1	?	4%	-28%[11.4 µM]	0	?	-10

High-throughput results from PubChem.
